Records with an inconclusive call do not appear. Active and inactive are the calls of the source. The call rests on the fitted dose curve; in most records, active means well fitted curve in the direction sought with a large enough effect; inconclusive means small, poorly fitted or top-dose-only effect, or another doubt; inactive means no such curve, though single readings can be large; an effect the other way counts as inactive or inconclusive.
Assays:
[1] = qHTS of pediatric cancer cell lines to identify multiple opportunities for drug repurposing: Primary screen for TC32 cells (AID 1347089); further: nearly all actives have a fitted effect of over 60% in size; further: potency means the concentration at half of the fitted maximal effect; on activity change, negative = cytotoxic: on the % scale 0 is the no-effect control and ±100 the full control effect
Summary of the method: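 A viability screen of TC32 cells was run over 48 h, with primary MIPE doses spanning 0.78 nM–46 µM and NPC doses 0.59 nM–46 µM. ATP luminescence (CellTiter-Glo) served as the read-out.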

[2] = qHTS of pediatric cancer cell lines to identify multiple opportunities for drug repurposing: Primary screen for DAOY cells (AID 1347090); further: nearly all actives have a fitted effect of over 55% in size; further: potency means the concentration at half of the fitted maximal effect;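 on activity change, negative = cytotoxic: series mostly up to about 46 µM; plate controls were DMSO for no effect and bortezomib for full effect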
Summary of the method: (§1)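 Cell viability, CellTiter-Glo luminescence; 500-1,000 cells/well, 8- or 11-point titration, 48 h compound exposure at 37 degrees C, 5% CO2. Controls: DMSO neutral, bortezomib 2.3 µM final as positive.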

[3] = qHTS of pediatric cancer cell lines to identify multiple opportunities for drug repurposing: Primary screen for SJ-GBM2 cells (AID 1347091);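 further: plate controls were DMSO neutral control for no effect and bortezomib for full effect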
Summary of the method: as §1

[4] = qHTS of pediatric cancer cell lines to identify multiple opportunities for drug repurposing: Primary screen for A673 cells (AID 1347092); further: nearly all actives have a fitted effect of over 45% in size; further: potency means the concentration at half of the fitted maximal effect; on activity change, negative = cytotoxic: on the % scale 0 is the no-effect control and ±100 the full control effect
Summary of the method: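 Titration-based qHTS on A673 cells: MIPE compounds spanned 11 points (0.78 nM to 46 µM final), NPC compounds 8 points (0.59 nM to 46 µM final). Viability after 48 h was measured by ATP luminescence.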

[5] = qHTS of pediatric cancer cell lines to identify multiple opportunities for drug repurposing: Primary screen for BT-37 cells (AID 1347094); further: potency means the concentration at half of the fitted maximal effect;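 on activity change, negative = cytotoxic: series mostly up to about 57 µM; plate controls were DMSO for no effect and bortezomib for full effect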
Summary of the method: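 Cells seeded at 500-1,000 cells/well in growth media, rested 5 hours at 37 degrees C, 5% CO2, then dosed; MIPE compounds at 11-point (from 0.78 nM) and NPC at 8-point (from 0.59 nM) final concentrations. Viability by CellTiter-Glo luminescence after 48 hours.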

[6] = qHTS of pediatric cancer cell lines to identify multiple opportunities for drug repurposing: Primary screen for SK-N-MC cells (AID 1347093); further: potency means the concentration at half of the fitted maximal effect;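 on activity change, negative = cytotoxic: series mostly up to about 46 µM; plate controls were DMSO neutral control for no effect and bortezomib for full effect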
Summary of the method: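 Metabolically active cells were quantified by ATP-dependent luminescence (CellTiter-Glo, 15 min at room temperature) following 48 h treatment. Cells had been plated at 500-1,000 per well and settled for 5 h beforehand.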

CC(C)(c1ccc(O)cc1)c1ccc(O)cc1
inactive: Potency [1] | Potency [2] | Potency [3] | Potency [4] | Potency [5]

CCC(=O)Oc1ccc2c(c1)CC[C@@H]1[C@@H]2CC[C@@]2(C)[C@H]1C[C@@H](OC(=O)CC)[C@@H]2OC(=O)CC
inactive: Potency [1] | Potency [2] | Potency [3] | Potency [4] | Potency [5]

CN(CC1(C)CCCO1)S(=O)(=O)c1ccc(Cl)c(S(N)(=O)=O)c1 (stereo unspecified)
inactive: Potency [1] | Potency [2] | Potency [3] | Potency [6] | Potency [5]

CCCOc1ccc2c(c1)CC[C@@H]1[C@@H]2CC[C@]2(C)C(OC)CC[C@@H]12 (stereo partly specified)
inactive: Potency [1] | Potency [2] | Potency [3] | Potency [6] | Potency [5]

O=C1Nc2ccccc2C1(c1ccc(O)cc1)c1ccc(O)cc1
inactive: Potency [1] | Potency [2] | Potency [3] | Potency [4] | Potency [5]

CCOC(=O)[C@H](CCc1ccccc1)N[C@@H](C)C(=O)N(CC(=O)O)C1Cc2ccccc2C1
inactive: Potency [1] | Potency [2] | Potency [3] | Potency [4] | Potency [5]

CCOC(=O)N1CCC(Nc2ccc(Cl)cc2N)CC1
inactive: Potency [1] | Potency [2] | Potency [3]
active: Potency [6] 10.6 µM

C[N+]1(CC2COC(c3ccccc3)(c3ccccc3)O2)CCCCC1 (stereo unspecified)
inactive: Potency [1] | Potency [2] | Potency [3] | Potency [6] | Potency [5]

NCC[C@H](O)C(=O)N[C@@H]1C[C@H](N)[C@@H](O[C@H]2O[C@H](CN)[C@@H](O)[C@H](O)[C@@H]2O)[C@H](O)[C@@H]1O[C@H]1O[C@H](CO)[C@@H](O)[C@H](N)[C@@H]1O
inactive: activity change, negative = cytotoxic [1] 10.2% [at 0.594 µM] | activity change, negative = cytotoxic [2] 11.4% [at 0.597 µM] | activity change, negative = cytotoxic [3] 26.2% [at 0.597 µM] | activity change, negative = cytotoxic [6] -10.7% [at 0.597 µM] | activity change, negative = cytotoxic [5] 11.5% [at 0.745 µM]

CC(C)C(=O)Nc1cccc(C(F)(F)F)c1
inactive: Potency [1] | Potency [2] | Potency [3] | Potency [6] | Potency [5]

Nc1c(I)cc(I)c(C(=O)N(CCC(=O)O)c2ccccc2)c1I
inactive: Potency [1] | Potency [2] | Potency [3] | Potency [6] | Potency [5]

O=C(CCOCCOCCOCCOCCC(=O)Nc1c(I)cc(I)c(C(=O)O)c1I)Nc1c(I)cc(I)c(C(=O)O)c1I
inactive: Potency [1] | Potency [2] | Potency [3] | Potency [6] | Potency [5]

CCCCCC[C@@H](CCC)C(=O)O
inactive: Potency [1] | Potency [2] | Potency [3] | Potency [4] | Potency [5]

CC1CC(=O)NN=C1c1ccc(NCC(C)(C)NCC(O)COc2cc(Cl)ccc2C#N)cc1 (stereo unspecified)
inactive: Potency [1] | Potency [2] | Potency [3] | Potency [6] | Potency [5]

COC(=O)c1c(Cl)c(Cl)c(C(=O)OC)c(Cl)c1Cl
inactive: Potency [1] | Potency [2] | Potency [3] | Potency [6] | Potency [5]

CO[C@@H]1[C@@H](O[C@@H]2O[C@H](C)[C@@H](O[C@H]3C[C@@](C)(O)[C@@H](O)[C@H](C)O3)[C@H](N(C)C)[C@H]2O)[C@@H](CC=O)C[C@@H](C)[C@@H](O[C@@H]2CC[C@H](N(C)C)[C@@H](C)O2)/C=C/C=C/C[C@@H](C)OC(=O)C[C@H]1OC(C)=O
inactive: Potency [1] | Potency [2] | Potency [3] | Potency [6] | Potency [5]

C#CC(C)(CC)OC(=O)c1ccccc1C(=O)O (stereo unspecified)
inactive: Potency [1] | Potency [2] | Potency [3] | Potency [6] | Potency [5]

CN(C)CCOC1=Cc2ccccc2Sc2ccc(Cl)cc21
inactive: Potency [1] | Potency [2] | Potency [3] | Potency [6]

CC1(C)S[C@@H]2[C@H](NC(=O)C(c3ccccc3)S(=O)(=O)O)C(=O)N2[C@H]1C(=O)O (stereo partly specified)
inactive: Potency [1] | Potency [2] | Potency [3] | Potency [6] | Potency [5]

CCOC(=O)c1ccc(OCCN2C[C@H](O)[C@@H](O)[C@H](O)[C@H]2CO)cc1
inactive: Potency [1] | Potency [2] | Potency [3] | Potency [6] | Potency [5]

NS(=O)(=O)c1ccc(N2CCCCS2(=O)=O)cc1
inactive: Potency [1] | Potency [2] | Potency [3] | Potency [6] | Potency [5]

N[C@@H](Cc1cc(I)c(O)c(I)c1)C(=O)O
inactive: Potency [1] | Potency [2] | Potency [3] | Potency [4] | Potency [5]

COC(=O)/C=C\C(=O)OC
inactive: Potency [1] | Potency [2] | Potency [3] | Potency [6] | Potency [5]

O=C(CO)[C@@H](O)[C@H](O)[C@@H](O)CO
inactive: Potency [1] | Potency [2] | Potency [3] | Potency [4] | Potency [5]

COCCc1ccc(OCC2CO2)cc1 (stereo unspecified)
inactive: Potency [1] | Potency [2] | Potency [3] | Potency [6] | Potency [5]

CN1CC(=O)N2[C@H](c3ccc4c(c3)OCO4)c3[nH]c4ccccc4c3C[C@@H]2C1=O
inactive: Potency [1] | Potency [2] | Potency [3] | Potency [6] | Potency [5]

CCCCCCCCCCCCCCCCCCN(C)C
inactive: Potency [1] | Potency [2] | Potency [3] | Potency [6] | Potency [5]

CN1CCC(=C2c3ccccc3CCc3cccnc32)CC1
inactive: Potency [1] | Potency [2] | Potency [3] | Potency [6] | Potency [5]

Nc1nc2ccccc2n1Cc1ccc(F)cc1
inactive: Potency [1] | Potency [2] | Potency [3] | Potency [6] | Potency [5]

O=C(Oc1ccccc1)c1ccccc1O
inactive: Potency [1] | Potency [2] | Potency [3] | Potency [6] | Potency [5]

O=C(O)C1CCC1
inactive: Potency [1] | Potency [2] | Potency [3] | Potency [6]

CN1Cc2cc(C(=O)N3CCC(C4CCNCC4)CC3)ccc2N[C@@H](CC(=O)O)C1=O
inactive: Potency [1] | Potency [2] | Potency [3] | Potency [6] | Potency [5]

CCCCC/C=C\C/C=C\CCCCCCCC(=O)NC(C)c1ccccc1 (stereo unspecified)
active: Potency [6] 18.8 µM
inactive: Potency [1] | Potency [2] | Potency [3]

C[C@@H](C1=C(CCN(C)C)Cc2ccccc21)c1ccccn1
inactive: Potency [1] | Potency [2] | Potency [3] | Potency [4] | Potency [5]

Nc1nnnn1-c1ccccc1
inactive: Potency [1] | Potency [2] | Potency [3] | Potency [4] | Potency [5]

O=C(COCCOCCOCC(=O)Nc1c(I)cc(I)c(C(=O)O)c1I)Nc1c(I)cc(I)c(C(=O)O)c1I
inactive: Potency [1] | Potency [2] | Potency [3] | Potency [4] | Potency [5]

CO/N=C(/C(=O)N[C@@H]1C(=O)N2C(C(=O)[O-])=C(C[n+]3ccn4ncccc43)CS[C@H]12)c1nsc(N)n1
inactive: Potency [1] | Potency [2] | Potency [3] | Potency [6] | Potency [5]

CCCC(=O)O[C@]1(C(=O)CC)CC[C@H]2[C@@H]3CCC4=CC(=O)CC[C@]4(C)[C@H]3[C@@H](O)C[C@@]21C
active: Potency [6] 33.5 µM
inactive: Potency [1] | Potency [2] | Potency [3] | Potency [5]

CO[C@@H]1[C@@H](OC)[C@H](C)[C@@](O)(CC(=O)O)O[C@H]1[C@H](C)[C@H]1O[C@@]2(CC[C@@](C)([C@H]3CC[C@@](C)([C@@H]4O[C@@H]([C@H]5O[C@](C)(O)[C@H](C)C[C@@H]5C)C[C@@H]4OC4C[C@H](OC)[C@@H](OC)[C@H](C)O4)O3)O2)C[C@H](O)[C@H]1C (stereo partly specified)
active: Potency [1] 1.87 µM | Potency [2] 3.35 µM | Potency [4] 4.22 µM | Potency [6] 0.188 µM | Potency [5] 0.389 µM

CCCc1ncc(C(=O)O)s1
inactive: Potency [1] | Potency [2] | Potency [4] | Potency [6] | Potency [5]

CCCCN(CCCC)C(C(N)=O)c1ccc(OC)cc1 (stereo unspecified)
inactive: Potency [1] | Potency [2] | Potency [3] | Potency [5]

CCS(=O)(=O)c1ccc(OC)c(C(=O)OC)c1
inactive: Potency [1] | Potency [2] | Potency [4] | Potency [6] | Potency [5]

COCCOCC(OC)OC
inactive: Potency [1] | Potency [2] | Potency [4] | Potency [6] | Potency [5]

C#Cc1ccc(-c2ccccc2F)cc1
inactive: Potency [1] | Potency [2] | Potency [3] | Potency [5]

C[C@H](N)C(=O)N[C@@H](C)C(=O)NC1[C@H]2CN(c3nc4c(cc3F)c(=O)c(C(=O)O)cn4-c3ccc(F)cc3F)C[C@@H]12 (stereo partly specified)
inactive: Potency [1] | Potency [2] | Potency [6]

CC(=O)[C@H]1CC[C@H]2[C@@H]3C=CC4=CC(=O)CC[C@@]4(C)[C@@H]3CC[C@]12C
inactive: Potency [1] | Potency [2] | Potency [3] | Potency [5]

CCc1cc2cc(OC)c(OC)cc2c(Cc2ccccc2)n1
inactive: Potency [1] | Potency [2] | Potency [4] | Potency [6] | Potency [5]

C[C@H]1C[C@H]2[C@@H]3CCC4=CC(=O)C=C[C@]4(C)[C@H]3C(=O)C[C@]2(C)[C@@]1(O)C(=O)CO
inactive: Potency [1] | Potency [2] | Potency [6]

COc1cc2c(cc1OC)CN(C(=O)[C@H](C)N[C@@H](CCc1ccccc1)C(=O)O)[C@H](C(=O)O)C2
inactive: Potency [1] | Potency [2] | Potency [4] | Potency [6]

CCC(C(=O)NC(=O)NC(C)=O)c1ccccc1 (stereo unspecified)
inactive: Potency [1] | Potency [2] | Potency [4] | Potency [6]

CC(COc1ccccc1)NN (stereo unspecified)
inactive: Potency [1] | Potency [2] | Potency [4] | Potency [6] | Potency [5]

Cc1cccc(N(C)C(=S)Oc2ccc3c(c2)CCC3)c1
inactive: Potency [1] | Potency [2] | Potency [3] | Potency [5]

CCOC(=O)C(O)c1ccccc1 (stereo unspecified)
inactive: Potency [1] | Potency [2] | Potency [4] | Potency [6] | Potency [5]

CCCC(=O)c1cc(O)c(O)cc1O
active: Potency [4] 12.2 µM
inactive: Potency [1] | Potency [2]

CCC[C@H](N[C@@H](C)C(=O)N1[C@H](C(=O)O)C[C@@H]2CCCC[C@@H]21)C(=O)OCC
inactive: Potency [1] | Potency [2] | Potency [3] | Potency [5]

c1ccc(C(O[C@H]2CCCN(CCc3ccc4c(c3)OCO4)C2)c2ccccc2)cc1
inactive: Potency [1] | Potency [2] | Potency [4]

CC(CC1c2ccccc2CCc2ccccc21)CN(C)C (stereo unspecified)
inactive: Potency [1] | Potency [2] | Potency [4]

C[N+]1(C)CCC(OC(=O)C(O)(c2ccccc2)C2CCCC2)C1 (stereo unspecified)
inactive: Potency [1] | Potency [2] | Potency [3] | Potency [6] | Potency [5]

CN(C)CCN1CCN(c2cccc(Cl)c2)C1=O
inactive: Potency [1] | Potency [2] | Potency [4] | Potency [5]

CC(=O)OC/C=C(C)/C=C/C=C(C)/C=C/C1=C(C)CCCC1(C)C
inactive: Potency [1] | Potency [2] | Potency [3] | Potency [5]

CN1CCCN=C1/C=C/c1cccs1
inactive: Potency [1] | Potency [2] | Potency [3] | Potency [5]

NS(=O)(=O)c1cc(C(=O)NN2C[C@H]3[C@H]4CCC(C4)[C@H]3C2)ccc1Cl
inactive: Potency [1] | Potency [2] | Potency [4] | Potency [6] | Potency [5]

— PubChem BioAssay (NCATS)
